Screening results (PubChem)
Shown are actives, neighbours in structure and some others; about 3.5% of the full set was active somewhere.
mHTT-CaM PPI inh: inhibitors of human mutant huntingtin-calmodulin interaction | AID 1671202 | inhibition, % at 15 µM | AlphaScreen His-mHTT/GST-CaM binding, luminescence | 190,000 tested, 3.6% active | P42858
Pf apPOL block: Pf-apPOL DNA polymerase inhibition | 210,000 tested, 0.25% active | inhibition, % at 10 µM | Recombinant Pf-apPOL, molecular beacon fluorescence, 1.5 h
Numbers stand for hits; - = inactive; . = not tested or not shown; ! = not active in a repeat. Cut-off read from the data, not from the text of the source: active = inhibition above about 50%; inactive = the rest.

SMILES | mHTT-CaM PPI inh | Pf apPOL block
Cc1[nH]n(-c2ccccc2)c(=O)c1C=Nc1cc(Br)ccc1O | 89 | -
COc1ccc(C)cc1NCc1ccc(SC)cc1 | 59.0 | -
COc1ccc(C(=O)Nc2c3c(nn2-c2cccc(Cl)c2)CSC3)cc1OC | 57 | -
Cc1ccccc1-n1nc2c(c1NC(=O)/C=C/c1ccccc1)CSC2 | 81 | -
Cn1cc2c3c(cccc31)CN(C(=O)Nc1ccc3c(c1)OCCO3)CC2 | - | -
Cc1ccc(-n2nc3c(c2NC(=O)/C=C/c2ccccc2)CSC3)c(C)c1 | - | -
O=C(c1ccsc1)N1CCCN(C2CCN(Cc3ccc(F)cc3)C2=O)CC1 (configuration not stated) | - | -
Cn1cc(C(=O)NCCn2nc(-c3ccco3)ccc2=O)nn1 | - | -
COc1cc(Cl)ccc1C(=O)N1CCN=C1N1CCN(c2ccccc2F)CC1 | - | -
CC(=O)N1CCc2sc(C(=O)N3CCN(c4cc(C)ccc4C)CC3)cc2C1 | 65 | -
COc1ccc(NC(=O)c2cn3c(n2)CSCC3)c(C)c1 | - | -
O=C(CCC1CCCN(C(=O)Nc2ccc(Cl)cc2)C1)NCC1CCCCC1 (configuration not stated) | - | -
CCn1c(C2CCN(Cc3ccccn3)C2)nc2cccnc21 (configuration not stated) | 99.7 | -
Cc1cc2c(cc1C)NC(CC(=O)Nc1ccc(N3CCOCC3)cc1)C(=O)N2 (configuration not stated) | 57! | -
O=C1C(=Cc2ccc(Sc3ccccc3)o2)C(=O)c2ccccc21 | - | -
Cc1ccccc1-n1nc2c(c1NC(=O)CSCc1ccccc1)CSC2 | 81 | -
Cc1oc(C2CCN(S(=O)(=O)c3ccccc3F)CC2)nc1C(=O)N1CCCCC1 | - | -
COc1ccc(OCC2c3cc(OC)c(OC)cc3CCN2C(=O)c2ccc(OC)cc2)cc1 (configuration not stated) | 57 | -
Cc1cc(C)nc(Nc2nc(C(=O)NCCc3c[nH]c4ccccc34)cs2)n1 | 86.5 | -
CC1Cn2cc(-c3ccc([N+](=O)[O-])cc3)nc2S1 (configuration not stated) | - | 50.7
Cc1scc2nc(C(=O)NCc3cccc(F)c3)nc(N3CCCC3)c12 | 65 | -
COc1cc(/C=C2/C(=O)N(c3ccccc3)N=C2C)cc(Br)c1O | 55 | -
Cc1ccc(NC(=O)CCN2C(=O)c3cccnc3C2=O)cc1 | - | -
CCc1nc(C2CCCN(C(=O)Cc3c[nH]c4ccccc34)C2)n[nH]1 (configuration not stated) | 60.6 | -
CCOc1ccc(/C=C2\C(=O)Nc3ccc(Br)cc32)cc1 | - | -
SMILES | mHTT-CaM PPI inh | Pf apPOL block
Cc1ccc(C)c(Cc2c(C)nc3c(C(=O)NC4CCCCC4)cnn3c2C)c1 | - | -
CCOC(=O)C=CC(=O)NCCC1=CCCCC1 | - | -
COCc1[nH]nc2c1C(c1cccnc1)C(C#N)=C(N)O2 (configuration not stated) | - | -
CC(C)CN1CCc2nc(N3CCOCC3)nc(Oc3ccccc3F)c2C1 | - | -
Cc1ccc(-c2cc(=O)n(CC(=O)Nc3ccc(C)c(C)c3)[nH]2)cc1 | - | -
CN(C)c1ncccc1C(=O)Nc1cccc(F)c1 | - | -
COc1c(Cl)cc(C(=O)Nc2ccc(N3CCOCC3)c(Cl)c2)cc1Cl | - | -
CC1CC(Nc2ccccc2)c2ccccc2N1 (configuration not stated) | - | -
Cc1ccccc1C=C1Oc2c(ccc(O)c2CN(C)C)C1=O | - | -
Oc1ccc(Br)cc1C=Nc1c(-c2ccco2)nc2ccccn12 | 62 | -
Cc1nc2c(C(=O)NC3CCCCC3C)cnn2c(C)c1Cc1cccc(Cl)c1 (configuration not stated) | 71 | -
Cc1ccc(C)c(N2CCN(C(=O)c3cc(C)n4nccc4n3)CC2)c1 | - | -
CCc1nnc(NC(=O)c2c(OC)cccc2OC)s1 | - | -
NS(=O)(=O)c1cc(C(=O)N2CCc3ccccc32)c(Cl)cc1Cl | 60.0 | -
NS(=O)(=O)c1ccc(Nc2nc(-c3ccncc3)cs2)cc1 | - | -
Cc1ccccc1C(=O)N1CCCC(c2ccnc(-c3ccccc3)n2)C1 (configuration not stated) | - | -
C[C@H](c1ccccc1)N1C[C@H](COCc2ccccc2)Oc2cc(N3CCC[C@H]3CO)ccc2S1(=O)=O | - | -
Cc1ccc(NC(=O)c2cc3c(s2)CN(C(C)C)C3)c(C)c1 | - | -
CCOc1ccc(/C=C2N=C(/C=C/c3ccccc3)OC\2=O)cc1 | - | -
O=c1oc2ccc(Cl)cc2cc1-c1cn2c(n1)sc1cc(F)ccc12 | - | -
Cc1ccc(N=C2C(=O)Nc3ccc(C)c(Br)c32)cc1 | - | -
CCc1[nH]nc(-c2cccc(OC)c2)c1NC(=O)C1CCCC1 | - | -
CC(C)COc1ccc(C2(C)C(=O)N(CN3CCOCC3)C(=O)N2CN2CCOCC2)cc1 (configuration not stated) | - | -
CCC(=O)N1CCc2cn(CC)c3cccc(c23)C1 | - | -
Cc1ccc(N2CC(C(=O)N(C)Cc3ccccc3)CC2=O)cc1 (configuration not stated) | - | -
SMILES | mHTT-CaM PPI inh | Pf apPOL block
Cc1nc2nc(SCC(=O)NCc3ccccc3)nn2c(C)c1Cc1ccccc1 | - | -
O=C(OCc1cn([C@H]2C[C@H](c3ccccc3)N(CC3CCCCC3)C[C@@H]2O)nn1)c1ccccc1 | - | -
COc1ccc(-c2csc(Nc3ccc(C)cn3)n2)cc1 | - | -
CC1=NN(c2ccc(Cl)c(Cl)c2)C(=O)/C1=C/c1ccc(N(C)C)cc1 | - | -
O=c1[nH]c(CNC2CC2)nc2sc3c(c12)CCN(Cc1ccccc1)C3 | - | -
Cn1cc(CC(=O)Nc2ccc3cn[nH]c3c2)c2ccccc21 | - | -
Cc1ccc(Cl)cc1N1CCN(c2ncnc3c2nc2n3CCCC2)CC1 | 99 | -
CC(C)NC(=O)N1CCCC(c2cccc(C(=O)NCc3ccc(C(F)(F)F)cc3)c2)C1 (configuration not stated) | - | -
O=C1Cc2ccccc2C(c2cccc(Br)c2)N1 (configuration not stated) | - | -
CCC(=O)c1ccc(OCC(O)CN2CCN(c3ccccc3F)CC2)cc1 (configuration not stated) | - | -
CCCCOc1ccc(-c2[nH]ncc2Oc2ccccc2)c(O)c1 | 93 | -
Cc1cccc(CNc2ccc3cn[nH]c3c2)c1 | 60.4 | -
Cc1cccc(N2CCN(C(=O)C3CCCN(c4cnn(C)c(=O)c4)C3)CC2)c1C (configuration not stated) | - | -
O=C(c1ccc2c(c1)CC(=O)N2Cc1ccccc1)N1CCN(c2ccccn2)CC1 | 54 | -
O=C(NCCCn1ncccc1=O)c1coc(NC(=O)c2cccs2)n1 | - | -
Cc1ccccc1C1CC(c2ccc(Br)cc2)Nc2nc(N)nn21 (configuration not stated) | 71 | -
COc1cc(Br)c(Br)cc1N | - | .
O=C(c1ccc(F)cc1)N1CCC(CCNS(=O)(=O)c2ccccc2F)CC1 | - | -
CC(C)CNC(=O)C1CCc2sc(C(=O)N(C)C)cc2C1 (configuration not stated) | - | -
O=C(CN1CCc2ccccc2C1C(=O)N1CCCC1)Nc1cccc(Br)c1 (configuration not stated) | - | -
O=C(NCc1cc(-c2ccco2)on1)c1ccc(=O)oc1 | - | 63.0
COc1ccc(Br)cc1C1Nc2ccc(F)cc2C2C=CCC21 (configuration not stated) | 73.0 | -
